Among the data in ChEMBL document CHEMBL1201862, “PubChem BioAssay data set” (2004) are GI50 values, retold here.

The campaign covered roughly 56,000 sequences. About 3,400 (6.1%) were called active. No stated cut-off is given here; in the data, active = GI50 up to about 1.1 µM and inactive = higher. The list is a sample of the results. Results with a measured potency or affinity are listed apart.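 Method: 48-hour compound exposure of cells in 96-well plates, five concentrations, linear interpolation of endpoints. GI50 = concentration required for 50% inhibition of growth.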

For this test, the system named is HOP-62. Nature of the test: NCI tumour cell line growth inhibition, 48 h.
For the substance “cis-Bis[[(trimethylsilyl)methyl]amino]tetrachloroplatinum(IV), CHEMBL2146191”, the GI50 came to 20.6 µM.
In the case of “[Bis(aminomethyl)diethylsilane]tetrachloroplatinum(IV), CHEMBL2146203”, the GI50 turned out to be 1.7 µM.
In the case of “mu-(1,7-nanodiamine-N,N')bis-(cis-aminedichloroplatimum (II)), CHEMBL2146215”, the GI50 was 7.64 µM.
The value for CISPLATIN, CHEMBL11359 was 1.82 µM.
With “[Bis(aminomethyl)dimethylsilane]tetrachloroplatinum(IV), CHEMBL2146190” the figure was 6.61 µM; with “[Bis(aminomethyl)tetramethylenesilane]tetrachloropaltinum(IV), CHEMBL2146189”, 6.32 µM.
With “[Bis(aminomethyl)dimethylsilane]dichloroplatinum (II), CHEMBL2146201” the figure was 35.3 µM; with “[Bis(aminomethyl)tetramethylenesilane]dichloropaltinum(II), CHEMBL2146205”, 39.7 µM.
In turn, “[Bis(aminomethyl)ethylmethylsilane]tetrachloroplatinum(IV), CHEMBL2146192” came in with a GI50 of 4.91 µM.
With “[Bis(aminomethyl)pentamethylenesilane]tetrachloropaltinum(IV), CHEMBL2146204” the figure was 1.55 µM.
Regarding “[Bis(aminomethyl)pentamethylenesilane]dichloropaltinum(II), CHEMBL2146202”, the GI50 came out at 2.33 µM.
